About 1,700 (3.3%) of roughly 52,000 compounds were called active. The list comes from a sample in which actives are over-represented; it also holds similar structures and randomly drawn compounds. Values without a mark were called inactive. Rule as the data show it: active = survival mostly below about 52% (no sharp cut-off); inactive = mostly above about 56%.

For this experiment, the system named is Wild type. Put plainly: S. aureus survival, RN4220 and DeltatarO strains – OD600, teichoic acid synthesis inhibitors, primary screen (AID 463173). The following applies: S. aureus RN4220 wild type/DeltatarO growth, OD600, 18 h, stronger effect = lower value, screened at 18.75 µg/mL (by protocol).
In the case of `O=C(COc1ccccc1)OCc1cc(=O)n2nc(-c3cccs3)sc2n1`, the survival was 75%.

Turning to `CC(C)c1ccc(NC(=O)CSC2=Nc3ccccc3C3=NC(CC(=O)NCc4ccc(F)cc4)C(=O)N23)cc1` (stereo not given), the survival is 73%.

In the case of `COc1ccc2c(CNCCc3cccs3)c(C(=O)O)n(Cc3ccc(F)cc3Cl)c2c1`, the survival is 115%.

Regarding `COc1cc(Cl)c(NC(=O)CN(C)S(=O)(=O)c2ccc3c(c2)CCCC(=O)N3)c(OC)c1`, the survival is 59%.

With `O=C(/C=C/c1cn(CC(O)CN2CCCCCC2)c2ccccc12)c1ccc(Br)cc1` (stereo not given), the survival is 14% (active).

Regarding `Cn1nnc2c(NCc3ccccc3)ncnc21`, the survival was 0% (active).

For the molecule `CC1CCN(S(=O)(=O)c2ccc3c(ccc(=O)n3CC(=O)NCc3ccccc3)c2)CC1`, the survival was 22%.

With `COc1ccc(-c2nc(S(=O)(=O)c3ccc(C)cc3)c(N3CCCCC3)o2)cc1`, the survival was 63%.

On to `CCN(CC)C(=O)CSc1nc2ccccc2c(=O)n1CC`, for which the survival is 107%.

Consider `Fc1ccccc1C(NCCc1ccc(Cl)cc1)c1nnc(-c2ccccc2)o1` (stereo not given), for which the survival is -1% (active).

Take `CCOc1ccc(NC(=O)N2CCC(CN3CCCCCC3)CC2)cc1`: the survival was 111%.

For the molecule `CCOC(=O)c1cnc2c(C)c(Cl)ccc2c1NCCc1ccccc1`, the survival is -3% (active).

Consider `O=S1(=O)c2ccccc2N(Cc2ccccc2Cl)c2ccccc21`, for which the survival was 80%.

For `CCSc1nnc2n(-c3cccc(C)c3)c(=O)c3c4c(sc3n12)CCCC4`, the survival was 81%.

Take `CCC1CN(C(=O)N2CCC(C(=O)NCCCc3ccccc3)CC2)c2cc(C)ccc2O1` (stereo not given): the survival was 79%.

As for `Cc1ccc(NS(=O)(=O)c2ccc3[nH]c4c(c3c2)CCCCCC4)cc1C`, the survival was -3% (active).

In the case of `CCc1ccc(-n2c(=O)c3cccnc3n2CC(=O)Nc2cc(OC)ccc2OC)cc1`, the survival is 74%.

For `Cc1ccc(OCC(=O)Nc2cccc(C(=O)OCc3cc(=O)n4c(C)csc4n3)c2)cc1`, the survival was 69%.

Turning to `Cc1ccc(CCNC(=O)Cn2ncc3c([nH]c4ccc(C)cc43)c2=O)cc1`, the survival was 131%.

On to `CCc1nc2ccccc2n1CCCCOc1ccc(C)cc1`, for which the survival is 1% (active).

Regarding `CCCCOc1ccc(S(=O)(=O)N2CCN(c3ccccc3OCC)CC2)cc1`, the survival was 112%.

In the case of `Cn1cnc(S(=O)(=O)N2CCC(C(=O)NCc3ccccc3Cl)CC2)c1`, the survival was 128%.

For `Cc1ccc(CN2C(=O)c3ccccc3CC2(C)C(=O)NC2CCCCC2)cc1` (stereo not given), the survival was 84%.

Regarding `CCCCOC(=O)CSc1nnc(-c2ccc(C)cc2)o1`, the survival was 8% (active).

Regarding `CCn1c(SCC(=O)N(C2CCCCC2)C2CCCCC2)nnc1C(C)C`, the survival is 100%.

For the molecule `COc1cc(C)ccc1OCCSc1nc(-c2cccc(C)c2)nc2cc(=O)[nH]n12`, the survival is 88%.

As to `Cc1ccc(-n2ncc(C(=O)NCc3ccco3)c2C2CCN(C(=O)OC(C)(C)C)CC2)cc1C`, the survival was 72%.

On to `COc1ccc(-c2onc(C)c2C)cc1S(=O)(=O)NCCc1ccccc1`, for which the survival was 57%.

For `Cc1ccc2c(c1)-c1nc(-c3ccc(Cl)cc3)cc(-c3coc4ccccc4c3=O)c1CO2`, the survival was 139%.

`Cn1cc(S(=O)(=O)N2CCCCC2)cc1C(=O)NCc1ccc(Cl)cc1`: the survival is 88%.

`CN(C)CCCN(C(=O)c1cccs1)c1nc2ccc(F)cc2s1`: the survival is 76%.

For `CN(C)C(=O)C1Cc2ccccc2CN1S(=O)(=O)c1ccc(F)cc1` (stereo not given), the survival is 105%.

In the case of `COc1ccc(N2C(=O)CSC23C(=O)N(Cc2ccc(C)cc2)c2ccccc23)cc1Cl` (stereo not given), the survival is 135%.

In the case of `COc1ccc(C(=O)NCC(c2ccco2)S(=O)(=O)c2ccc(F)cc2)cc1` (stereo not given), the survival is 74%.

`CCn1c(=O)c2cc(C(=O)N(CCCOC(C)C)Cc3ccco3)sc2c2ccccc21`: the survival is 1% (active).

For `CCc1ccccc1N1CC(c2nc3ccccc3n2CCCCOc2ccccc2)CC1=O` (stereo not given), the survival is 19% (active).

As to `COc1ccccc1CNc1nc2ccc(C)cc2n2nnnc12`, the survival was -1% (active).

For `COCCc1nn2c(=O)cc(COC(=O)c3ccccc3C)nc2s1`, the survival was -6% (active).

On to `CCCCCCC1CC=C(C(=O)O)CC1` (stereo not given), for which the survival is 110%.

Turning to `Cc1cccc(-n2ncc3c(Nc4ccc(Oc5ccc(Cl)cc5)cc4)ncnc32)c1`, the survival is 88%.

For `CCc1ccc(NC(=O)CN(c2cc(C)cc(C)c2)S(=O)(=O)c2c(C)[nH]c(=O)[nH]c2=O)cc1`, the survival was 68%.

On to `CC(C)OCCCNC(=O)CN1C(=O)COc2ccc(S(=O)(=O)N3CCCCCC3)cc21`, for which the survival is 98%.

Turning to `CCC(=O)N1CCc2cc(S(=O)(=O)NC(CC(C)C)C(=O)NCCc3ccccc3)ccc21` (stereo not given), the survival is 127%.

As to `Cc1cc(=O)n(Cc2ccccc2)c2c1c(C)nn2C`, the survival was -3% (active).

For the molecule `CCOC(=O)c1cccc(NC(=O)N2Cc3ccccc3Oc3ncccc32)c1`, the survival is 81%.

In the case of `CCCOc1ccc(NC(=O)CC2C(=O)N(c3ccc(F)cc3)C(=O)N2CC(C)C)cc1` (stereo not given), the survival is 75%.

As to `C=CCn1cc(F)c(=O)n(CC=C)c1=O`, the survival is 109%.

`CSc1ccc(CNC(=O)c2ccc3c(c2)N(C)C(=O)C2CCCCN32)cc1` (stereo not given): the survival was 83%.

Consider `CC(C)N(C(=O)Cn1nnc2ccccc21)C(C(=O)NCc1ccco1)c1ccccc1` (stereo not given), for which the survival was 101%.

Turning to `CCOc1ccc(NC(=O)c2ccc(-c3nc(COc4ccccc4)c(C)o3)cc2)cc1`, the survival was 89%.

`CCOC(=O)c1c(C)[nH]c(C)c1S(=O)(=O)N1CCC(C(=O)NCc2ccc(F)cc2)CC1`: the survival was 1% (active).

As for `COCCNC(=O)CSc1nnc(-c2ccc(OC)c(OC)c2)c(-c2ccc(OC)c(OC)c2)n1`, the survival was 68%.

On to `Cc1oc2ncn(CC(C)C)c(=O)c2c1C(=O)N(CCN(C)C)Cc1ccccc1`, for which the survival was 99%.

As for `CCN(C(=O)CSc1nc2ccccc2nc1Cc1cccc(OC)c1)c1cccc(C)c1`, the survival is -2% (active).

For `Cc1cc(S(=O)(=O)C(CNC(=O)COc2ccccc2)c2cccs2)ccc1F` (stereo not given), the survival is 153%.

For the molecule `Cc1ccc(NC(=O)Cn2cc3c(n2)CCCC3)c(Cl)c1`, the survival was 93%.

As for `C#CCn1c(/C=C/c2ccc(Cl)cc2)nc2ccccc21`, the survival is 23% (active).

Turning to `COc1ccc(Nc2cc(C(=O)NCc3ccccc3OC)c3ccccc3n2)cc1`, the survival is -6% (active).

`COc1ccc(CCNC(=O)Cn2c(-c3ccc(F)cc3)cc(C(C)=O)c2C)cc1OC`: the survival was 54%.

`COc1ccc(C2C=C(c3ccc(Cl)cc3)Nc3nc(-c4ccc(Cl)cc4)nn32)cc1` (stereo not given): the survival is 88%.

`O=C(Nc1ccc(Cl)cc1C(F)(F)F)c1cc(S(=O)(=O)NCc2ccccc2)ccc1F`: the survival is 134%.

On to `Cc1nc2c(C(=O)N(C)Cc3ccccc3)c[nH]n2c(=O)c1Cc1ccc(Cl)cc1`, for which the survival is 94%.

In the case of `CC(=O)c1cccc(NC(=O)C2CCN(S(=O)(=O)c3ccc4c(c3)oc(=O)n4C)CC2)c1`, the survival is 90%.

Turning to `O=C(CSc1nnc(-c2ccncc2)n1-c1ccccc1)Nc1ccc(F)cc1`, the survival is 72%.

As to `O=C(NCc1cccc(F)c1)c1cccc(NC(=O)c2nsc3ccccc23)c1`, the survival was 87%.

Take `CCCNC(=O)CSc1nc(-c2ccccc2)cc(C(F)(F)F)n1`: the survival is 112%.

`COc1ccc(NC(=O)c2ccc(-c3nc(COc4ccccc4)c(C)o3)cc2)cc1`: the survival was 84%.

In the case of `N=c1nc(N)nc2n1NC(c1ccc(F)cc1)=CS2`, the survival was 108%.

As for `COc1ccc(-n2c(SCC(=O)N3CCC(C)CC3)nc3c([nH]c4ccccc43)c2=O)cc1`, the survival is 79%.

Consider `Cc1ccc(-c2nc(CS(=O)CC(=O)NCc3ccccc3Cl)c(C)o2)cc1` (stereo not given), for which the survival is 72%.

For the molecule `NC(=O)C1CCN(c2nc(C3CC3)nc3c2nnn3Cc2ccccc2Cl)CC1`, the survival is 108%.

`C=CCc1ccccc1OCc1nc2ccccc2n1CC`: the survival is 76%.

As to `Cc1cccc(Cc2c(C)nc3nc(SCc4ccccc4C)nn3c2C)c1`, the survival is 87%.

Regarding `NS(=O)(=O)c1ccc(CCNC(=O)c2ccc3nc(Cc4ccccc4)oc3c2)cc1`, the survival was 81%.

Take `CCCCN(C)CCCNC(=O)c1cc(-c2ccc(Br)s2)nc2ccccc12`: the survival is 26% (active).

Regarding `COc1cccc(CNC(=O)Cn2c(=O)nc(-c3ccccc3F)c3cc(Cl)ccc32)c1`, the survival is 82%.

Consider `CC(C)(C)C(=O)NC1CCN(S(=O)(=O)c2ccccc2C(=O)O)CC1`, for which the survival was 105%.

Take `Cc1ccc(C2Nc3ccccc3-n3c(-c4ccccc4)c4c(=O)n(C)c(=O)n(C)c4c32)cc1` (stereo not given): the survival is -8% (active).

With `Cc1ccc(S(=O)(=O)c2nc(-c3ccccc3Cl)oc2N2CCCCCC2)cc1`, the survival is 20%.

Take `COc1ccc(-c2nn3c(-c4ccc(C)cc4)nnc3c3ccccc23)cc1`: the survival is 70%.

As to `NC(=O)CSc1nsc(SCC(N)=O)n1`, the survival was 109%.

On to `CC(C)c1ccc(NC(=O)C(Cc2ccccc2)n2cccc2)cc1` (stereo not given), for which the survival is 13% (active).

As to `COc1ccc(CCNC(=O)CSc2nc3ccccc3nc2Cc2ccc(Cl)cc2)cc1OC`, the survival was 10% (active).

For the molecule `CC1=C(C(=O)NCCc2ccc(Cl)cc2)C2(CCCCC2)OC1=O`, the survival is 73%.

`CC(C)Nc1nc(C#N)nc(NC(C)C)n1`: the survival was 130%.

Take `CCCOc1ccc(Nc2cc(C)nc(C)n2)cc1`: the survival is 82%.

`CCOC(=O)c1c(C)[nH]c(C)c1S(=O)(=O)N(C)CC(=O)Nc1cccc(C(F)(F)F)c1`: the survival is 69%.

As for `O=C(Nc1ccc(C(=O)OCc2cc(=O)n3nc(C4CC4)sc3n2)cc1)c1ccccc1`, the survival is 70%.

Turning to `Cc1cc(NNC(=O)c2ccccc2)nc(NNC(=O)c2ccccc2)n1`, the survival was 103%.

As to `COc1ccc(CNS(=O)(=O)c2ccc(F)c(C(=O)Nc3c(C)cc(C)cc3C)c2)cc1`, the survival is 80%.

With `CCOC(=O)Cc1c(C)nc2cc(C)nn2c1C`, the survival was 106%.

In the case of `Cc1cccc(N2CCN(C(=O)c3cn(CC(C)C)c(=O)c4c3c3ccccc3n4C)CC2)c1C`, the survival was 89%.

For the molecule `O=C(Nc1cc(-c2nc3cc(Cl)ccc3o2)ccc1Cl)c1cccs1`, the survival is 79%.

Regarding `COc1ccc(OCCn2cnc3ccccc32)cc1`, the survival is 107%.

Regarding `Cc1ccc(Cc2c(C)nc3nc(SCC(=O)NCCC(C)C)nn3c2C)cc1`, the survival was 64%.
